Here are results for ten compounds from publication PMC11062922 (Nature Chemical Biology, 2023).

Common to all, as to set-up: species or system human, MV4-11 + K-562 + COLO205 + SK-N-BE2 + OVCAR-8
The subject of one experiment is MAP3K12. The settings on record: read-out: apparent Kd; compound concentrations:100 nM and 1000 nM (sheet 'Samples'); n = 1.
A further experiment deals with MAPK11. As to conditions: read-out: apparent Kd, n = 1.
A further experiment has as its system NUAK1. As to conditions: read-out: apparent Kd, n = 1.
The next experiment concerns NUAK2. The settings on record: read-out: apparent Kd; compound concentrations:100 nM and 1000 nM (sheet 'Samples'); n = 1.
A further experiment deals with MAPK14. As to conditions: read-out: apparent Kd, n = 1.
For another experiment, the system named is MAPKAPK2. As to conditions: read-out: apparent Kd, n = 1.
The next experiment concerns JAK2. The settings on record: read-out: apparent Kd; compound concentrations: 100 nM and 1000 nM (sheet 'Samples'), CATDS: 0.12292389109729; n = 1.
A further experiment has as its system MAPK10. As to conditions: read-out: apparent Kd, n = 1.
The next experiment concerns MAPK8. As to conditions: read-out: apparent Kd, n = 1.
The subject of another experiment is MAPK9. The settings on record: read-out: apparent Kd, n = 1.
Another experiment relates to NLK. The settings on record: read-out: apparent Kd, n = 1.
Another experiment concerns MAP3K1. The settings on record: read-out: apparent Kd; compound concentrations:100 nM and 1000 nM (sheet 'Samples'); n = 1.
The next experiment relates to PIP4K2C. As to conditions: read-out: apparent Kd; compound concentrations:100 nM and 1000 nM (sheet 'Samples'); n = 1.
Setting [1] is: compound concentrations:100 nM and 1000 nM (sheet 'Samples').

Like-named read-outs stand apart in the source and are kept apart here.

`O=C(Nc1n[nH]c2nc(-c3ccccc3)c(Cl)cc12)C1CC1` [SB-734909]: the potency estimated from few doses is 1520 nM with MAP3K12, 1940 nM in the experiment with MAPK11 (setting [1]), 1980 nM with NUAK1 (setting [1]) and 1350 nM in the experiment with NUAK2.

Take `Cc1ccc(NC(=O)c2ccnc(N3CCCCC3)c2)cc1-c1ccc(C(=O)NCC2CC2)cc1` [GW775610X]: the potency estimated from few doses with MAPK11 (setting [1]) was 309 nM; in the experiment on MAPK14 (setting [1]), 199 nM; with MAPKAPK2 (setting [1]) it was 107 nM.

Take `O=c1c(Oc2ccc(F)cc2F)cc2cnc(NC3CCOCC3)nc2n1C1CCS(=O)(=O)CC1` [RO5036538-000]: the potency estimated from few doses was 230 nM with JAK2; 221 nM with MAPK10 (compound concentrations: 100 nM and 1000 nM (sheet 'Samples'), CATDS: 0.124709728908191); 1420 nM with MAPK11 (compound concentrations: 100 nM and 1000 nM (sheet 'Samples'), CATDS: 7.2010910388864605E-2); 13.9 nM with MAPK14 (compound concentrations: 100 nM and 1000 nM (sheet 'Samples'), CATDS: 0.47843238213420702); 1060 nM in the experiment with MAPK8 (compound concentrations: 100 nM and 1000 nM (sheet 'Samples'), CATDS: 7.6573616533716707E-2); 462 nM in the experiment with MAPK9 (compound concentrations: 100 nM and 1000 nM (sheet 'Samples'), CATDS: 9.6122690538123806E-2). Moreover, the potency estimated from few doses in the experiment with MAPKAPK2 (compound concentrations: 100 nM and 1000 nM (sheet 'Samples'), CATDS: 0.314538074262177) is 28.2 nM; with NLK (compound concentrations: 100 nM and 1000 nM (sheet 'Samples'), CATDS: 8.6125216910038493E-2) it was 667 nM; in the experiment with NUAK1 (compound concentrations: 100 nM and 1000 nM (sheet 'Samples'), CATDS: 9.4194293053738595E-2), 493 nM.

Consider `N#CCn1c(=O)c(Oc2ccc(F)cc2F)cc2cnc(NC3CCOCC3)nc21` [RO5040027-000], for which the potency estimated from few doses is 45.1 nM with MAPK10 (setting [1]); 146 nM in the experiment on MAPK11 (setting [1]); 3.79 nM in the experiment with MAPK14 (setting [1]); 523 nM with MAPK8 (setting [1]); 146 nM with MAPK9 (setting [1]); 3.65 nM in the experiment on MAPKAPK2 (setting [1]).

Regarding `O=C(O)/C=C/C(=O)O.OCCCNc1nccc(-c2c(-c3ccc(F)cc3)nn3cc(C(F)(F)F)ccc23)n1` [GW569293E], the potency estimated from few doses in the experiment on MAPK10 (compound concentrations: 100 nM and 1000 nM (sheet 'Samples'), CATDS: 0.51132000357216201) was 1430 nM; in the experiment on MAPK14 (compound concentrations: 100 nM and 1000 nM (sheet 'Samples'), CATDS: 0.48917036256560797), 1570 nM.

As for `C[C@@H](Oc1cc(-n2cnc3ccc(-c4ccncc4)cc32)sc1C(N)=O)c1ccccc1Cl` [GSK483724A], the potency estimated from few doses with MAP3K1 is 1840 nM.

As to `Cc1ccc(NC(=O)c2cccc(N3CCCCC3)c2)cc1-c1ccc(C(=O)NCC2CC2)cc1` [GSK1917008A], the potency estimated from few doses in the experiment on MAPK11 (compound concentrations: 100 nM and 1000 nM (sheet 'Samples'), CATDS: 0.21712264720535299) is 591 nM; in the experiment on MAPK14 (compound concentrations: 100 nM and 1000 nM (sheet 'Samples'), CATDS: 0.45448285689505602), 64.8 nM; in the experiment with MAPKAPK2 (compound concentrations: 100 nM and 1000 nM (sheet 'Samples'), CATDS: 0.455787440841948), 64.5 nM.

`Cl.Cn1c(=O)c(Oc2ccc(F)cc2F)cc2cnc(N[C@H]3CC[C@H](O)CC3)nc21` [RO3305413-001]: the potency estimated from few doses was 806 nM with MAPK11 (setting [1]); 5.68 nM in the experiment on MAPK14 (setting [1]); 75.9 nM with MAPK8 (setting [1]); 26.4 nM in the experiment with MAPK9 (setting [1]); 4.66 nM in the experiment on MAPKAPK2 (setting [1]); 199 nM with NLK (setting [1]). Further, the potency estimated from few doses in the experiment with PIP4K2C was 791 nM.

In the case of `CC(C)Nc1ncc2cc(Oc3ccc(F)cc3F)c(=O)n(C)c2n1.Cl` [RO3309180-001], the potency estimated from few doses with MAPK10 (setting [1]) is 68.5 nM; with MAPK11 (setting [1]) it was 439 nM; in the experiment with MAPK14 (setting [1]), 9.9 nM; in the experiment with MAPK8 (setting [1]), 1080 nM; in the experiment with MAPK9 (setting [1]) it was 369 nM; in the experiment on NLK (setting [1]) it was 1490 nM. The potency estimated from few doses with PIP4K2C was 2100 nM.

On to `Cl.Cn1c(=O)c(Oc2ccc(F)cc2F)cc2cnc(NCCS(C)(=O)=O)nc21` [RO3309294-001], for which the potency estimated from few doses in the experiment with MAPK14 (compound concentrations: 100 nM and 1000 nM (sheet 'Samples'), CATDS: 1) is 344 nM.
